Screening data as filed in PubChem.
POLI inh: qHTS for Inhibitors of Polymerase Iota. Potency, µM (top dose mostly 115 µM), most hits filed as inhibitors. Pol iota fluorescent replication assay, 10 min. 390,000 tested, 1% active. DNA polymerase iota (Homo sapiens), Q9UNA4
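Pol iota at 10 nM preincubated 15 min with compounds at room temperature; reaction started with fluorescent substrate, 50 nM final. Fluorescence read kinetically at 0 and 10 min; buffer-only wells as negative control.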
FEN1 inhibitor: qHTS Assay for the Inhibitors of Human Flap endonuclease 1 (FEN1); Potency, µM (titrated, usually from 114 µM), hits mostly inhibitors; P39748; AID 588795, 2011; Recombinant FEN1 flap cleavage, fluorescence, 15 min; 390,000 tested, 0.35% active; note: nearly all actives have a fitted effect of over 65% in size
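Reaction started by adding substrate (50 nM final) to 10 nM enzyme after 15 min room-temperature compound preincubation. Reads at 0 and 15 min, with data normalized and fitted to a four-parameter Hill equation.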
Pol kappa inh-1: qHTS for Inhibitors of Polymerase Kappa | AID 588579, 2011 | DNA polymerase kappa (Homo sapiens), Q9UBT6 | Potency, µM (titrated, usually from 107 µM), usual class: inhibitors | purified Pol kappa, fluorescent DNA synthesis assay, 10 min | 400,000 tested, 0.53% active
Target sequence (Q9UBT6 whole entry, looked up): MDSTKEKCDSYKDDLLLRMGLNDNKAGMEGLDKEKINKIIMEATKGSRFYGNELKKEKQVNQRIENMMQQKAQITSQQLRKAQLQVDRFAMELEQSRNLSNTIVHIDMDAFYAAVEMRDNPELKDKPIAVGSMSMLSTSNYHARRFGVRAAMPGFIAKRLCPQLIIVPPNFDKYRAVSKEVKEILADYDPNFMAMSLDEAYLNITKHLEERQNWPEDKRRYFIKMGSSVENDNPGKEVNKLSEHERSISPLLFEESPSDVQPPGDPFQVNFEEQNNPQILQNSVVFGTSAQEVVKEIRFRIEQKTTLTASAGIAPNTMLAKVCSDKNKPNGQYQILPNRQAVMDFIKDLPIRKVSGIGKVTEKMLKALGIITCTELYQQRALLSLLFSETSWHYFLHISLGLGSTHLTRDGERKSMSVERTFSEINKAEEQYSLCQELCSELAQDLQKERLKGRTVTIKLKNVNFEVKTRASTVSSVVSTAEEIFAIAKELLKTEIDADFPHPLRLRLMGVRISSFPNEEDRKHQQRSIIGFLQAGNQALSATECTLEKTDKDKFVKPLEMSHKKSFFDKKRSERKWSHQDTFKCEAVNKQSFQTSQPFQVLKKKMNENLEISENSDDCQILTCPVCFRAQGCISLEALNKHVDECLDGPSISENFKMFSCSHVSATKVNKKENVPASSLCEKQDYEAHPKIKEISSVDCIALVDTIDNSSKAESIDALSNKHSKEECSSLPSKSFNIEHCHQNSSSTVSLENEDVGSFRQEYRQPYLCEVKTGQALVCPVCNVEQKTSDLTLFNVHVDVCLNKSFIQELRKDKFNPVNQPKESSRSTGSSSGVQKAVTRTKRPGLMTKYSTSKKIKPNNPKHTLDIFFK
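10 nM Pol kappa preincubated 15 min at room temperature with compounds, then reaction started with substrate at 50 nM final. Fluorescence read kinetically at 0 and 10 min; buffer-only wells served as negative control.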
POLB inh: qHTS Assay for Inhibitors of DNA Polymerase Beta; P06746; Pol beta primer extension/strand displacement, fluorescence kinetic; Potency, µM (doses to about 114 µM), actives largely listed as inhibitors; 340,000 tested, 1.3% active
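10 nM enzyme + cpd, 15 min RT; start with substrate 50 nM final; read 0 min and after 10 min RT. Corrected, normalized data; 4-parameter Hill curve fit.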
TDP1 block: qHTS Assay for Inhibitors of Tyrosyl-DNA Phosphodiesterase (TDP1); recombinant TDP1, AlphaScreen DNA substrate cleavage; 350,000 tested, 0.28% active; Potency, µM (highest dose often 130 µM), usual class: inhibitors; note: nearly all actives have a fitted effect of over 40% in size
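Steps: enzyme plus compound, 15 min RT; add biotin/phosphotyrosine-FITC oligonucleotide (15 nM final), react 5 min; add donor/acceptor beads (10 ug/ml final), 10 min; read AlphaScreen. Tdp1 at 1 nM final.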
Pol eta inh-1: qHTS for Inhibitors of Polymerase Eta; 390,000 tested, 1.2% active; AID 588591, 2011; Potency, µM (series often up to 114 µM), hits mostly inhibitors; DNA polymerase eta (Homo sapiens), Q9Y253; recombinant Pol eta, fluorescent DNA replication assay
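Pol eta (10 nM) was preincubated with compounds for 15 min at room temperature, after which fluorescent replication substrate (50 nM final) was added to start the reaction. Fluorescence was read kinetically at 0 and 10 min.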
GALK inh confirm: Confirmation Assay for Inhibitors of Human Galactokinase (GALK) | shares compounds with Pol eta inh-1 | purified GALK, Kinase-Glo ATP depletion luminescence | Potency, µM (series often up to 115 µM), usual class: inhibitors | 150 tested, 70% active
Redox cycling: Confirmatory Assay for Inhibitors of Human Galactokinase (GALK): Phenol-HRP redox assay counterscreen; Phenol red-HRP H2O2 redox cycling, absorbance 600 nm; AID 2035, 2009; Potency, µM (series often up to 115 µM), most hits filed as inhibitors; shares compounds with Pol eta inh-1; 150 tested, 40% active
HEK293 tox: Secondary Assay for Inhibitors of Human Galactokinase (GALK): HEK-293 Cell Viability Assay | shares compounds with Pol eta inh-1 | HEK-293 viability, ATP luminescence (CellTiter-Glo), 24/48 h | Potency, µM (series often up to 46.1 µM), usual class: inhibitors | 170 tested, 10% active
Pol kappa inh-2: qHTS for Inhibitors of Polymerase Kappa: Confirmatory Assay for Cherry-picked Compounds; 920 tested, 76% active; purified Pol-kappa, fluorescent strand-displacement substrate; AID 720501, 2013; shares compounds with Pol eta inh-1; Potency, µM, usual class: inhibitors
Pol eta inh-2: qHTS for Inhibitors of Polymerase Eta: Confirmatory Assay for Cherry-picked Compounds | Potency, µM, most hits filed as inhibitors | AID 720502, 2013 | 2,600 tested, 64% active | shares compounds with Pol eta inh-1 | Pol eta primer extension, TAMRA/BHQ fluorescence, 10 min
Each line names hits and unclear results; the compound was inactive in the other large screens (follow-up assays come after a bar, where shown). An excerpt weighted towards active compounds, which were near 2.4% of everything screened. Calls come from the whole dose curve; as a rule, active = well fitted curve in the direction sought with a large enough effect; inconclusive = small, poorly fitted or top-dose-only effect, or another doubt; inactive = no such curve, though single readings can be large; an effect the other way counts as inactive or inconclusive.

CCOC(=O)c1ccc(NC(=O)c2c(NCc3cccs3)sc3c2CCCCC3)cc1	POLI inh inconclusive, FEN1 inhibitor inconclusive, POLB inh inconclusive, Pol eta inh-1 79µM | Pol eta inh-2 inconclusive
O=Cc1cn(CCC(=O)O)nc1-c1cc2ccccc2o1	POLI inh inconclusive, Pol kappa inh-1 inconclusive, POLB inh 18µM, Pol eta inh-1 20µM | Pol kappa inh-2 21 | Pol eta inh-2 inconclusive
O=Nc1c(O)ccc2cc(S(=O)(=O)O)ccc12	POLI inh 18µM, FEN1 inhibitor inconclusive, Pol kappa inh-1 inconclusive, Pol eta inh-1 14µM (no result: POLB inh, TDP1 block) | Pol kappa inh-2 17 | Pol eta inh-2 30
Cc1ccc(NC(=O)c2cnn3c2NC(=C2CC2)C=C3C(F)F)cc1C	none (no result: POLB inh, TDP1 block, Pol eta inh-1)
COc1cc(/C=C2/C(=N)N3C=CSC3=NC2=O)ccc1OCCCOc1ccccc1C	FEN1 inhibitor inconclusive
COC(=O)c1c(C)cc(O)cc1O	none (no result: POLB inh)
CN(C)CCCN(C(=O)c1cc2cc([N+](=O)[O-])ccc2s1)c1nc2cc3c(cc2s1)OCCO3	FEN1 inhibitor inconclusive, Pol kappa inh-1 inconclusive, Pol eta inh-1 inconclusive (no result: POLB inh) | Pol kappa inh-2 60
CCCn1c(C)nc2c(NCC(C)(C)CN(C)C)nc(C)nc21	none (no result: POLI inh, FEN1 inhibitor, Pol kappa inh-1, POLB inh, Pol eta inh-1)
Cc1ccc(Cn2cc(CCC(=O)NCC(C)c3ccccc3)c3ccccc32)cc1 (stereo not given)	Pol eta inh-1 inconclusive
Cc1ccc(S(=O)(=O)c2nnn3c2nc(N2CCOCC2)c2sccc23)cc1C	none
CCCOc1ccc(/C=C/c2[nH]c(=O)[nH]c(=O)c2[N+](=O)[O-])cc1OCC	none (no result: TDP1 block)
Cc1ccc(N2CC(C(=O)Nc3cccc(C(=O)NC4CC4)c3)CC2=O)cc1 (stereo not given)	POLI inh inconclusive, Pol eta inh-1 35µM (no result: POLB inh, TDP1 block) | Pol kappa inh-2 inconclusive
COc1cc(/C=C(/C#N)c2nc3ccccc3[nH]2)ccc1OCc1ccc(C(=O)O)o1	FEN1 inhibitor inconclusive, POLB inh inconclusive, Pol eta inh-1 5.6µM | Pol eta inh-2 48
COc1ccc(/C=C/C(=O)O)cc1S(=O)(=O)NC1CCS(=O)(=O)C1 (stereo not given)	POLI inh inconclusive, POLB inh inconclusive, TDP1 block 50µM, Pol eta inh-1 28µM | Pol kappa inh-2 67 | Pol eta inh-2 inconclusive
Cc1ccc(/C=C2/SC(=S)N(C3CCCCC3)C2=O)o1	none
CCOC(=O)C(=O)Nc1nc(-c2ccc3c(c2)CCN3C(=O)C2CC2)c(C)s1	Pol eta inh-1 14µM | Pol eta inh-2 inconclusive
Cc1cc(Br)ccc1NC(=O)c1c(C)oc2ncnc(N3CCCCC3)c12	none
O=C(COC(=O)/C=C/c1ccco1)Nc1ccc(F)cc1Cl	POLI inh inconclusive, Pol kappa inh-1 inconclusive, POLB inh 22µM, Pol eta inh-1 inconclusive (no result: TDP1 block) | Pol eta inh-2 inconclusive
Cn1nnnc1SCCCNCc1cccc(OCc2ccccc2F)c1	none
Cc1ccc([N+](=O)[O-])cc1S(=O)(=O)Nc1ccc(C(=O)N(C)C)cc1	none
C[C@H]1O[C@@H](n2cc(F)c(=O)[nH]c2=O)[C@H](O)[C@H]1O	none (no result: POLI inh, POLB inh, TDP1 block, Pol eta inh-1)
O=C(O)/C(=C/c1ccco1)NC(=O)c1ccc(Br)o1	POLI inh inconclusive, POLB inh inconclusive, Pol eta inh-1 inconclusive (no result: TDP1 block) | Pol eta inh-2 60
O=C(Nc1ccc(Br)cc1Cl)c1cnccn1	POLI inh inconclusive, Pol eta inh-1 40µM | Pol eta inh-2 76
NC(=S)n1[nH]c(-c2ccc([N+](=O)[O-])cc2)c(N=Nc2ccccc2[N+](=O)[O-])c1=O	POLI inh inconclusive, POLB inh 15.8µM, Pol eta inh-1 6.31µM | Pol kappa inh-2 8.44
Cc1ccc(CN2C(=O)N/C(=C/c3ccc4c(c3)n(C)c(=O)n4C)C2=O)cc1	none (no result: POLI inh, FEN1 inhibitor, Pol kappa inh-1, Pol eta inh-1)
CC(=O)NC(CC(=O)OCC(=O)Nc1ccc2c(c1)OCO2)c1ccccc1 (stereo not given)	none
CC[C@H](C)[C@H](NC(=O)[C@H](Cc1ccc(O)cc1)NC(=O)[C@H](CCCNC(=N)N)NC(=O)[C@H](CCCNC(=N)N)NC(=O)[C@H](CC(C)C)NC(=O)[C@H](CC(=O)O)NC(=O)[C@H](C)NC(=O)[C@H](C)NC(=O)[C@H](Cc1ccc(O)cc1)NC(=O)[C@H](CCC(N)=O)NC(=O)[C@H](C)NC(=O)[C@H](CCSC)NC(=O)[C@H](CCC(N)=O)NC(=O)[C@H](CCC(=O)O)NC(=O)[C@@H]1CCCN1C(=O)[C@@H](NC(=O)[C@H](C)NC(=O)[C@H](CC(N)=O)NC(=O)[C@H](CC(=O)O)NC(=O)CNC(=O)[C@@H]1CCCN1C(=O)[C@H](Cc1ccc(O)cc1)NC(=O)[C@@H](NC(=O)[C@@H]1CCCN1C(=O)[C@H](CCC(=O)O)NC(=O)[C@H](CC(C)C)NC(=O)[C@@H]1CCCN1C(=O)[C@H](C)N)C(C)C)[C@@H](C)O)C(=O)N[C@@H](CC(N)=O)C(=O)N[C@@H](CCSC)C(=O)N[C@@H](CC(C)C)C(=O)N[C@H](C(=O)N[C@@H](CCCNC(=N)N)C(=O)N1CCC[C@H]1C(=O)N[C@@H](CCCNC(=N)N)C(=O)N[C@@H](Cc1ccc(O)cc1)C(N)=O)[C@@H](C)O	none (no result: POLI inh, FEN1 inhibitor, POLB inh, TDP1 block, Pol eta inh-1)
CN(C)S(=O)(=O)N1CCC(Oc2cccc(C(=O)N3CCCCCC3)c2)CC1	none
COc1cc2cc(CNc3ccc(C)cc3)c(=O)n(CC(=O)Nc3ccc(C(C)C)cc3)c2cc1OC	none
CN(C)Cc1ccccc1-c1nc(NCc2cccs2)c2ccccc2n1	none (no result: POLI inh, FEN1 inhibitor, POLB inh, TDP1 block, Pol eta inh-1)
CC(=O)Nc1ccc(Nc2nc3ccccc3nc2NS(=O)(=O)c2ccc(Cl)c([N+](=O)[O-])c2)cc1	POLI inh inconclusive, Pol kappa inh-1 inconclusive, Pol eta inh-1 22µM (no result: POLB inh, TDP1 block) | Pol eta inh-2 inconclusive
COc1ccc(/C=N/NC(=O)c2ccc(O)cc2O)cc1CSc1ccccn1	POLI inh inconclusive, Pol kappa inh-1 79µM, POLB inh 20µM, Pol eta inh-1 14µM | Pol eta inh-2 inconclusive
CCOc1cc(CNCCSc2nnnn2C)cc(Cl)c1OCc1ccc(Cl)cc1	none
CS(=O)(=O)C1=NSC2=NC(=O)/C(=C\c3ccc(OS(=O)(=O)c4ccccc4)cc3)C(=N)N21	POLB inh inconclusive, Pol eta inh-1 50µM | GALK inh confirm 33µM | Redox cycling inactive | HEK293 tox inactive
